ALOX12 inh = blocks human arachidonate 12S-lipoxygenase. purified 12hLO, xylenol orange hydroperoxide absorbance. Potency, µM (doses to about 108 µM), without a hit: at the top dose activity change, negative = inhibition, most hits filed as inhibitors. 580,000 tested, 1.1% active. AID 1671190
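Purified human 12hLO (150 nM final) in 25 mM Hepes, 0.01% Triton X-100, pH 7.0 was preincubated 15 min at room temperature with compound. Then 40 uM arachidonic acid was added, 30 min. Hydroperoxide was read by Fe-XO absorbance ratio 573/405 nm.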
TDP1 cell noCPT = qHTS for Inhibitors of human tyrosyl-DNA phosphodiesterase 1 (TDP1): qHTS in cells in absence of CPT; DT40 Tdp1-/- hTDP1 cells, no CPT, ATP luminescence, 48 h; Potency, µM (highest dose often 46.2 µM), for inactives: top-dose activity change, negative = growth inhibition, actives largely listed as inhibitors; 420,000 tested, 15% active; AID 686978, 2013; further: nearly all actives have a fitted effect of over 55% in size
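Chicken DT40 Tdp1-/- cells stably complemented with human TDP1 were seeded at 400 cells/well with DMSO in place of 20 nM camptothecin. After compound pinning, cells grew at least 48 hr at 37 °C; viability read by CellTiter-Glo luminescence.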
TDP1 cell CPT = DT40-hTDP1 cell growth loss with CPT | Potency, µM (highest dose often 46.2 µM), for inactives: top-dose activity change, negative = growth inhibition, actives largely listed as inhibitors | chicken DT40 Tdp1-/-;hTDP1 cells + 20 nM CPT, ATP luminescence, 48 h | 420,000 tested, 12% active; further: nearly all actives have a fitted effect of over 55% in size
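Cell growth measured by CellTiter-Glo luminescence after a minimum 48 h, 37 C compound exposure with 20 nM CPT in Tdp1-knockout DT40 cells stably expressing hTDP1, seeded 400/well; qHTS titration format.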
ELG1 repair inh = ELG1-dependent DNA repair inhibition. HEK293T ELG1-luciferase reporter, luminescence, 16 h; DNA damage induced by 5-fluorouridine. Potency, µM (top dose mostly 46.1 µM), for the others: at the top dose activity change, negative = inhibition, most hits filed as inhibitors. 330,000 tested, 2.3% active; further: nearly all actives have a fitted effect of over 55% in size
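DMSO vehicle served as the neutral condition. Each well held 2,000 cells given 5-fluorouridine plus compound; after 16 hr at 37 °C/5% CO2, ONE-Glo was added and luciferase measured 30 min later.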
Gal4-VP16 FLuc = counter-screen for ROR gamma inhibitors: Gal4-VP16 reporter; Drosophila S2 Gal4-VP16 UAS-luciferase, luminescence, 20 h; Potency, µM (highest dose often 53.6 µM), inactives show at the top dose activity, negative = inhibition, actives largely listed as inhibitors; 310,000 tested, 3.5% active;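 further: Gal4-VP16 expression switched on by copper sulfate through the metallothionein promoter; nearly all actives have a fitted effect of over 50% in size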
RORgamma inh = blocks mouse ROR gamma transcriptional activity; Potency, µM (titrated, usually from 53.6 µM), inactives show at the highest dose activity change, negative = inhibition, actives largely listed as inhibitors; Drosophila S2 Gal4-RORgamma UAS-luciferase reporter, 20 h; 310,000 tested, 5.4% active; P51450; further: nearly all actives have a fitted effect of over 60% in size
Target sequence (P51450 whole entry, looked up, the tested form may be a part): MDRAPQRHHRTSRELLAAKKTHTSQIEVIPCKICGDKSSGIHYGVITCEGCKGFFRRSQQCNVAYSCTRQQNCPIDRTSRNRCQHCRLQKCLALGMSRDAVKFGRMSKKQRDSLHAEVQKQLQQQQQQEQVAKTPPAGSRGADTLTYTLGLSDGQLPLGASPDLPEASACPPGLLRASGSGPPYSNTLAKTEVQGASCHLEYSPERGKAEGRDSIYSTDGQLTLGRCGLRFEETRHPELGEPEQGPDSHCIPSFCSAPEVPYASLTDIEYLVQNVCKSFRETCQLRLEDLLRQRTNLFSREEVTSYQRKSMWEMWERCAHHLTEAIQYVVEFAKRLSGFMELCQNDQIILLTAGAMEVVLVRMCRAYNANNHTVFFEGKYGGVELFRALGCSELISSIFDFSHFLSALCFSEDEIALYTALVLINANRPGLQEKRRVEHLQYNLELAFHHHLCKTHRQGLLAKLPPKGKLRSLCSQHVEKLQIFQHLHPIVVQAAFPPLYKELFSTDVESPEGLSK
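Stably transfected Drosophila Schneider cells are the test system, with ROR gamma fused to Gal4 and luciferase under UAS control; luminescence is read after 20 hr of 700 uM copper sulfate induction at ambient temperature.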
Starred values were filed as active, the others as inactive; i = inactive; ? = inconclusive; . = no result given; [ ] = remark or other dose. Compounds with a hit are over-represented: about 15% of the library has one in this group of screens. The call rests on the fitted dose curve; in most records, active means well fitted curve in the direction sought with a large enough effect; inconclusive means small, poorly fitted or top-dose-only effect, or another doubt; inactive means no such curve, though single readings can be large; an effect the other way counts as inactive or inconclusive. On the % scale 0 is the no-effect control and ±100 the full control effect; potency means the concentration at half of the fitted maximal effect.

SMILES | ALOX12 inh | TDP1 cell noCPT | TDP1 cell CPT | ELG1 repair inh | Gal4-VP16 FLuc | RORgamma inh
O=S(=O)(c1ccccc1)c1nc(-c2ccccc2Cl)oc1N1CCCCCC1 | -10.3% | 20.6µM* | ? | . | . | .
Cn1c(=O)c(C(=O)NNC(=O)c2ccc(Br)cc2)c(O)c2ccccc21 | -1.6% | 18.4µM* | ? | ? | ? | ?
CNC(=O)N1CCc2nc(N3CCN(C)CC3)[nH]c(=O)c2CC1 | 17.9% | . | . | . | . | .
CC(=O)Nc1ccc(C2(C(=O)NCc3cc(F)cc(F)c3)CCCCC2)cc1 | 15.4% | . | . | . | . | .
CCNC(=O)CNC(=O)c1cc(Br)ccc1F | 5.3% | . | . | . | . | .
O=C(NCc1ccco1)C(c1ccncc1)N(C(=O)Cc1cccs1)c1ccccc1 (centres undefined) | -5.9% | -16.5% | -17.1% | 3.7% | 5.4% | 11.3%
COC(=O)c1ccc(C(NC(=O)OCc2ccccc2)/C(F)=C/[C@@H](C)C(=O)NCc2ccc(OC)c(OC)c2)cc1 (some centres undefined) | -26.9% | ? | 23.1µM* | 18.4µM* | ? | -2.6%
COc1ccc(CC(=O)NCc2cccc(CNC(=O)Cc3ccc(OC)c(OC)c3)c2)cc1OC | 25.7% | -1.7% | -7.3% | -24.4% | 4.3% | -6.5%
S=c1[nH]nc(COc2ccc(Cl)cc2)n1-c1ccc(Cl)cc1 | ? | -24.1% | 8.8% | -9.4% | ? | 5.62µM*
COc1ccc(S(=O)(=O)NC2CCCCC2)cc1-n1cnnn1 | -41.7% | 20.6µM* | -12.1% | -8.6% | 0.1% | 0.5%
C#CCOCCOCCOCCNc1nc(N2CCN(C(=O)CCCCCCCCCCNC(=O)Cn3cc(CCCCCN)nn3)CC2)nc(N2CCN(C(=O)CCCCCCCCCCNC(=O)[C@H]([C@@H](C)CC)n3cc(CCCCN=C(N)N)nn3)CC2)n1 | . | ? | 20.6µM* | ? | . | .
COc1ccc(NC(=O)N2CCC(Oc3ccc(-c4noc(C5CC5)n4)cc3)C2)cc1 (centres undefined) | 40.6% | . | . | . | . | .
COc1cccc(C(=O)Nc2ccccc2C(=O)N2CCCC2)c1 | -5.6% | -1.2% | 4.4% | 8.8% | 2.2% | -6.7%
Cc1nn(C)cc1CNC(=O)c1cc2n(n1)C(C(F)(F)F)CC(c1cccs1)N2 (centres undefined) | -6.1% | ? | ? | 23.1µM* | -3.2% | 4.6%
S=c1nc(-c2ccc(Cl)cc2)[nH][nH]1 | ? | -19.9% | -1.2% | 25.6% | -23.4% | 8.91µM*
CCCN(C(=O)c1cc(S(=O)(=O)N2CCc3ccccc32)cn1C)c1ccc(OCC)cc1 | -8.9% | 20.6µM* | ? | . | . | .
COc1cc(C)ccc1OCc1cc(C(=O)NC(c2ccccn2)C(F)(F)F)no1 (centres undefined) | 1.4% | ? | 0.651µM* | . | . | .
CCOc1ccc(-n2c(SCC(=O)Nc3ccc(CC)cc3)nc3c(oc4ccccc43)c2=O)cc1 | -13.4% | ? | 1.2% | . | . | .
COC(=O)N/N=C/c1c(C)c(C(=O)c2ccc(F)cc2)n2ccccc12 | -6.6% | ? | ? | 23.1µM* | -10.9% | 0.2%
COc1ccc(N2CCN(c3nc(C(=O)N4CCC(C)CC4)cs3)CC2)cc1 | -9.5% | . | . | . | . | .
COc1ccc(-c2cc(N3CCCC(NC(=O)c4ccc(OC)cc4OC)C3)n[nH]2)cc1 (centres undefined) | 35.8% | . | . | . | . | .
O=C1c2ccccc2C(=O)c2cc(S(=O)(=O)Nc3ccccc3)ccc21 | -23.3% | 20.6µM* | 14.6µM* | -1.5% | ? | -14.5%
COc1ccccc1CN[C@H]1Cc2ccc(cc2)Nc2cc(ccc2OC)C[C@H](C(=O)NCc2ccccc2)N(C)C1=O | 0.6% | . | . | . | . | .
CCN(CC)C(=O)CSc1nc2ncc(Br)cc2[nH]1 | i | 4.3% | -110.4% | 4.4% | 6.9% | ?
CCOc1ccc(NC(=O)Cn2nnc3sc4c(c3c2=O)CC(C)(CC)OC4)cc1 (centres undefined) | -9.3% | . | . | . | . | .
SMILES | ALOX12 inh | TDP1 cell noCPT | TDP1 cell CPT | ELG1 repair inh | Gal4-VP16 FLuc | RORgamma inh
COc1ccc(NC(=O)CSc2nnc(-c3ccccc3C)n2N)cc1 | 0.0% | 20.6µM* | 16.4µM* | 6.6% | -0.8% | -14.2%
COCCN1CCC(N2CCN(S(=O)(=O)c3ccc(Cl)cc3C)CC2)C1=O (centres undefined) | 19.6% | . | . | . | . | .
O=C(O)Cn1ccc2cc(OCCc3cccc(-c4ccc(F)cc4)c3)cnc21 | 50.1µM* | . | . | . | . | .
COC(C(=O)N/N=C(\C)CC(C)(C)c1ccccc1)c1ccccc1 (centres undefined) | 6.1% | . | . | . | . | .
CCOC(=O)N1CCN(C/C(Cl)=C/c2ccccc2)CC1 | 2.24µM* | -14.9% | 2.5% | ? | 2.8% | 31.3%
COC(=O)c1cccc(OCc2ccccc2C#N)c1 | -45.8% | . | . | . | . | .
COc1ccc(-n2cnc(N)c2C(=O)c2cccc([N+](=O)[O-])c2)cc1 | -8.5% | ? | 16.4µM* | 16.4µM* | -19.1% | 11.2µM*
CC1CN(CCCCSc2ccc(Cl)cc2)CC(C)O1 (centres undefined) | 1.78µM* | ? | 20.6µM* | 0.9% | 1.3% | -6.7%[1.91 µM]
CCOc1ccc(C(=O)N2CCC([C@@H]3CNC[C@H]3CO)CC2)cc1OCC | 17.9% | . | . | . | . | .
NCc1csc(Nc2ccc(C(=O)c3ccccc3)cc2)n1 | 3.1% | 1.03µM* | 0.92µM* | . | . | .
COCCN1C(=O)c2ccccc2C(C(=O)Nc2ccc(C(C)=O)cc2)C12CCCC2 (centres undefined) | -5.8% | . | . | . | . | .
CCCOc1ccc(CNC(=O)CCCN2C(=O)CSc3c2c(C)nn3-c2ccccc2)cc1 | ? | ? | 20.6µM* | . | . | .
S=c1[nH]nc(-c2ccccn2)n1/N=C/c1ccc(Cl)cc1 | 28.2µM* | -15.1% | 1.4% | ? | -19.1% | 12.6µM*
O=C(Cn1nnc(-c2ccc3c(c2)OCO3)n1)Nc1ccccc1C(=O)O | 22.4µM* | -3.7% | -9.4% | ? | -18.2% | -13.3%

Screening results from PubChem BioAssay.
